# Hits are enriched below; roughly 2.9% of the tested compounds scored in any of these assays.
# MEKK3 PB1 HTS: modulators (inhibitors or enhancers) of MEK5 binding to human MEKK3 PB1 domain; Q99759; bead-based flow cytometry, Alexa488-MEK5 binding to MEKK3; actives lie on both sides; 0 = blocked by unlabeled MEK5, 100 = vehicle; binding response (% of control), % at 10 µM; hit rate 1.4% among 290,000; AID 1529;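 active = binding response more than 3 SD above or below the average of its plate-row segment, actives on both sides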;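 also: Alexa488 bead fluorescence after subtracting the streptavidin-only scavenger bead signal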
# Target sequence (Q99759 whole entry, looked up, the tested form may be a part): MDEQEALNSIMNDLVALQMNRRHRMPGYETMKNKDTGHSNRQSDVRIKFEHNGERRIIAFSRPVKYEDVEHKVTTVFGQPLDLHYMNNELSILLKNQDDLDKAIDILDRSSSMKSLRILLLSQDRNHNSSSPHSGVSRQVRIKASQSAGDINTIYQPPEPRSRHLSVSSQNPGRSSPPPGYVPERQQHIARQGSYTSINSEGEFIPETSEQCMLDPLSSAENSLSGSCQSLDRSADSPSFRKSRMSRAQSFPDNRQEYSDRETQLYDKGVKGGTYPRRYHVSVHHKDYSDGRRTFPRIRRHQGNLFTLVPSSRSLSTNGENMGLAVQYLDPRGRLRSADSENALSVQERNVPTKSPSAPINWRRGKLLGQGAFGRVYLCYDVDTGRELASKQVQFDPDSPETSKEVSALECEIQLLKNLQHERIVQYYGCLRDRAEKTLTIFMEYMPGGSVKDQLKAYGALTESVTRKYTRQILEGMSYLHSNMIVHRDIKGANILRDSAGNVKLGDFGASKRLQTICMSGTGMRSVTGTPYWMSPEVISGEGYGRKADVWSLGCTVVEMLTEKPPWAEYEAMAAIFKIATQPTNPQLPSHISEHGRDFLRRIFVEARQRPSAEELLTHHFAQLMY
# CRFR2-BP ag: agonists of human CRF-binding protein/CRF-R2 receptor complex; hit rate 0.46% among 350,000; HEK293 CRF-R2/CRF-BP, calcium dye fluorescence (FLIPR); percent of saturating CRF peptide response; activation, % at 13.2 µM; AID 588473;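 active = activation of at least 50%, plus an integration ratio under a set limit after plate pattern correction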;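 also: plate controls were neutral control wells without compound for no effect and CRF at EC100 for full effect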
# MEKK2 WT-MEK5: raises or lowers MEK5 binding to wildtype human MEKK2 PB1 domain. AID 1531. Q9Y2U5. bead flow cytometry, Alexa488-MEK5 binding to MEKK2 WT; actives lie on both sides. hit rate 1.1% among 290,000. binding response (% of control), % at 10 µM; in the data active = binding response below about 67% or above about 130%
# CRFBP-R2 block: blocks CRF-induced signaling of the CRF-BP/CRF-R2 complex. HEK293 CRF-R2/CRF-BP, CRF-induced calcium fluorescence. inhibition, % at 11.8 µM. hit rate 0.59% among 350,000;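 active = inhibition of the ligand-induced calcium signal above about 50% at the single tested concentration, limit read from the data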
# MEKK2mut PB1 HTS: signal of MEK5 binding to mutant human MEKK2 PB1 domain | hit rate 0.35% among 290,000 | bead flow cytometry, Alexa488-MEK5 binding to MEKK2 mutant | AID 1530 | percent response, % at 10 µM; in the data active = percent response above about 24%, passing the limit was not always enough
# ABCB6 inh MLPCN: blocks the human ABCB6 transporter. hit rate 0.19% among 360,000. K562-ABCB6 porphyrin accumulation, flow cytometry, 1 h; stronger effect = lower value. fluorescence ratio to DMSO, % at 10 µM. AID 602162;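 active = fluorescence ratio to DMSO below 75%, the collection mean minus 3 SD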;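 also: signal is porphyrin accumulated inside mitochondria; 100% equals median channel fluorescence of DMSO control wells; lower ratio means ABCB6 inhibition with less porphyrin fluorescence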
# MEKK2wt confirm: raises or lowers MEK5 binding to wildtype human MEKK2, retest; shares compounds with MEKK3 PB1 HTS; bead flow cytometry, Alexa488-MEK5 binding to MEKK2 WT; actives lie on both sides; hit rate 2.4% among 5,900; AID 1892; binding response (% of control), % at 10 µM; in the data active = binding response below about 16% or above about 210%; inactive = in between
# MEKK2mut-MEK5: signal of MEK5 binding to mutant human MEKK2, retest. percent response, % at 10 µM. hit rate 2% among 5,900. bead flow cytometry, Alexa488-MEK5 binding to MEKK2 mutant. shares compounds with MEKK3 PB1 HTS; in the data active = percent response mostly above about 71%, no sharp cut-off; inactive = mostly below about 38%;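 also: higher means compound restores mutant binding toward wildtype level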
# MEKK3 confirm: MEKK3-MEK5 PB1 inhibition, single concentration confirmation; shares compounds with MEKK3 PB1 HTS; bead flow cytometry, Alexa488-MEK5 binding to MEKK3; stronger effect = lower value; binding response (% of control), % at 10 µM; hit rate 1.8% among 5,900; AID 1894;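 active = binding response below 72% of control, or above a set upper limit, though filed actives all read lower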;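 also: 100% = DMSO only wells and 0% = binding blocked by excess unlabeled MEK5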
# * = called active by the depositor; x = not tested or not shown; [ ] = another dose, or the depositor's remark.
SMILES,MEKK3 PB1 HTS,CRFR2-BP ag,MEKK2 WT-MEK5,CRFBP-R2 block,MEKK2mut PB1 HTS,ABCB6 inh MLPCN,MEKK2wt confirm,MEKK2mut-MEK5,MEKK3 confirm
CCN1C(=O)c2cccc3c(Cl)ccc(c23)C1=O,101,-3,97,-10,-6,99,x,x,x
O=C(NCc1cccc(CNC(=O)C(=O)NCC2CCCO2)c1)C(=O)NCC1CCCO1 (stereo not given),103,1,100,0,-4,105,x,x,x
C=C(C)Cn1c(CCn2c3ccccc3c3ccccc32)n[nH]c1=S,134*,0,102,-57,4,91,91,1,101
Cc1cc2oc3cc(NCCC4CCCN4C)ccc3c(=O)c2cc1C (stereo not given),109,-1,178*,11,22,96,142,21,103
CS(=O)(=O)N1CCc2cc(C(=O)N3CCN(c4ccccc4)CC3)ccc21,102,-1,107,7,7,101,x,x,x
CCN(CC)C(=O)CSc1ncnc2c(-c3ccc(OC)cc3)nsc12,104,x,98,x,-2,x,x,x,x
CN(C)CCCN(C(=O)COc1ccccc1)c1nc2cc3c(cc2s1)OCO3,101,0,118,-3,13,100,x,x,x
COc1cc2c(cc1NC(=S)NC(=O)c1c(OC)cccc1OC)oc1ccccc12,129*,0,102,10,0,113,85,-11,96
C#CCOCCOCCOCCNc1nc(N2CCOCC2)nc(N2CCN(C(=O)[C@H](Cc3ccc(O)cc3)n3cc([C@@H](N)C(C)CC)nn3)CC2)n1 (stereo not given in full),98,0,114,1,6,86,x,x,x
COc1cc(C(CCN2CCCC(C)C2)c2c(OC)cc(OC)c3c(-c4ccccc4)cc(=O)oc23)cc(OC)c1OC (stereo not given),108,3,138*,-12,20,92,121,10,105
Cc1cccc(/C=C/C(=O)c2ccc(N3CCOCC3)cc2)c1,81,x,x,x,86*,x,101,-1,101
CC1(C)CC(N=Cc2c(O)n(Cc3ccc4c(c3)OCO4)c(=O)c3ccccc23)CC(C)(C)N1,99,0,149*,-15,16,99,160,24,106
CN(C(=O)CCN1C(=O)S/C(=C\c2ccccc2)C1=O)C1CCS(=O)(=O)C1 (stereo not given),98,-1,100,-1,-1,92,x,x,x
O=c1oc2ccccc2c(Nc2ccc3ncccc3c2)c1[N+](=O)[O-],147*,1,109,24,1,95,97,-3,99
Cc1ccc(C)c(S(=O)(=O)NCc2ccc3c(c2)OCO3)c1,99,1,104,-8,2,102,x,x,x
CCOC(=O)N1CCC(NC(=O)CCC(=O)N2CCOc3ccccc32)CC1,93,-2,93,5,-8,106,x,x,x
CC(C)[C@H](NC(N)=O)C(=O)Nc1cccc(S(=O)(=O)NC2=NCCCCC2)c1,x,0,x,-1,x,105,x,x,x
O=C(CCNC(=O)OCC1c2ccccc2-c2ccccc21)NOCc1ccccc1,x,-3,x,1,x,102,x,x,x
Cc1ccc(-c2csc(N3CCN(c4cc5c(cc4Cl)nc(C)n5CCN4CCCCC4)CC3)n2)cc1,107,2,148*,1,46*,95,177,47,111
N#Cc1ccsc1NC(=O)CN1CCN(S(=O)(=O)c2ccccc2C(F)(F)F)CC1,55*[inhibitor],-1,91,-31,1,101,97,-1,100
Cc1ccc(NC(=O)CSc2nc3nc(C)cc(C)c3c(=O)[nH]2)cc1,0.0*[inhibitor],0,-1.0*[inhibitor],12,-42,92,108,5,107
O=C(CCCCn1c(=O)c2ccccc2n(Cc2ccccc2)c1=O)NC1CCN(Cc2ccccc2)CC1,22*[inhibitor],0,32*[inhibitor],-12,-20,97,105,2,101
O=c1[nH]c(SCc2ccc(OC(F)(F)F)cc2)nc2c1CCC2,x,x,x,x,x,99,x,x,x
CCCCCc1nnc(NC(=O)CN2C(=O)C3CCCCC3C2=O)s1 (stereo not given),106,-1,109,-7,8,98,x,x,x
O=C(NCCCN1CCCC1=O)Nc1ccc(Br)cc1Cl,100,0,103,5,6,98,x,x,x
SMILES,MEKK3 PB1 HTS,CRFR2-BP ag,MEKK2 WT-MEK5,CRFBP-R2 block,MEKK2mut PB1 HTS,ABCB6 inh MLPCN,MEKK2wt confirm,MEKK2mut-MEK5,MEKK3 confirm
O=C(Cc1ccccn1)c1ccc(F)cc1,x,1,x,-4,x,98,x,x,x
CCN(CC)CCCNC(=O)c1cc(-c2ccccc2)c(N2CCCCC2)s1,105,-1,161*,-12,26*,92,162,41,107
COc1ccc2c(c1)c(CC(=O)Nc1ccccc1OC)c(C)n2C(=O)c1ccc(Cl)cc1,96,2,106,33,1,94,x,x,x
CC(C)[C@H](NC(N)=O)C(=O)Nc1ccc(Oc2ccccc2)cc1,42*[inhibitor],-4,51,5,-18,97,108,5,104
COc1ccc(OCCC(=O)N2CCN(C)CC2)cc1,114,-2,113,2,25*,100,103,0,102
CC(=O)c1sc(N)c(C(=O)OC(C)C)c1C,105,-1,107,12,1,111,x,x,x
CS(=O)(=O)N1CCc2cc(C(=O)N3CCCC3)ccc21,132*,2,119,2,1,94,97,-4,104
COc1ccc(OCC(=O)N/N=C/c2ccsc2)cc1,140*,0,104,17,0,101,105,8,101
COc1cc(C(=S)N2CCOCC2)cc(OC)c1O,42*[inhibitor],-1,57,1,-17,102,109,15,107
CCOC(=O)C1(Cc2cccc(OC)c2)CCCN(C(=O)c2cc(C)on2)C1 (stereo not given),96,0,101,6,4,106,x,x,x
COc1ccc(C[C@H]2CN3C(=NC[C@@H]3Cc3ccccc3)N2CCNC(=O)CCC2CCCCC2)cc1,110,-1,179*,-13,40,95,134,19,106
COc1ccc([C@H]2C[C@@H](O)[C@H](n3cc(COC(=O)c4ccccc4)nn3)CN2C(=O)C2CCCCC2)cc1,x,-1,x,-6,x,93,x,x,x
